# How the values were obtained:
# Details in all cases: concentration: 1 μM, replicates: in singlicate; n = 1
# TESK1 = system: TESK1
# TGFBR1 = system: TGFBR1
# TGFBR2 = system: TGFBR2
# TIE1 = system: TIE1
# TIE2 = system: T1, TIE2
# T1 construct: gene TEK
# TLK1 = system: TLK1
# TLK2 = system: TLK2
# TNIK = system: TNIK
# TNK1 = system: TNK1
# TNK2 = system: TNK2
# TNNI3K = system: TNNI3K
# TRKA = system: T2, TRKA
# T2 construct: gene NTRK1
# TRKB = system: TRKB
# TRKC = system: T3, TRKC
# T3 construct: gene NTRK3
# TRPM6 = system: TRPM6
# TSSK1B = system: TSSK1B
# TSSK3 = system: TSSK3
# TTK = system: TTK
# TXK = system: TXK
# [1] = system: TYK2(JH1domain-catalytic)
# 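Further: KINOMEscan kinase panel screen.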
Compound,%Inh (TESK1),%Inh (TGFBR1),%Inh (TGFBR2),%Inh (TIE1),%Inh (TIE2),%Inh (TLK1),%Inh (TLK2),%Inh (TNIK),%Inh (TNK1),%Inh (TNK2),%Inh (TNNI3K),%Inh (TRKA),%Inh (TRKB),%Inh (TRKC),%Inh (TRPM6),%Inh (TSSK1B),%Inh (TSSK3),%Inh (TTK),%Inh (TXK),%Inh [1]
Cl.Cl.NCC(NCc1ccc(-c2ccnc3[nH]ccc23)s1)c1ccccc1 (centres unmarked) [GSK1321565],18%,15%,0%,9%,0%,0%,0%,0%,0%,0%,0%,98.5%,72%,70%,0%,38%,16%,0%,25%,80%
C[C@@H]1CC[C@@H](C(=O)Nc2ccccc2)CN1c1cc(-c2ccc3c(N)n[nH]c3c2)nc(N)n1 [GSK2286062],29%,0%,0%,0%,22%,0%,4%,0%,0%,0%,0%,12%,0%,13%,0%,0%,0%,9%,0%,15%
Cl.Cl.NCC(NC(=O)c1cc(-c2ccccc2)c(-c2ccnc3[nH]ccc23)s1)c1ccccc1 (centres unmarked) [GSK1321561],16%,0%,0%,13%,0%,54%,0%,86%,0%,7%,18%,58%,26%,6%,28%,0%,18%,0%,45%,20%
CC(=O)N1CCN(c2ccc(Nc3nccc(-c4sc(C(C)C)nc4-c4cccc(NS(=O)(=O)c5cccc(Cl)c5)c4)n3)cn2)CC1 [GSK1660437],66%,76%,79%,76%,96.8%,0%,0%,10%,95.6%,28%,22%,45%,0%,0%,41%,10%,4%,56%,20%,29%
Cn1cc(-c2ccc3c(c2)CCN3C(=O)Cc2cccc(F)c2)c2c(N)ncnc21 [GSK2603358],39%,0%,0%,89%,48%,0%,0%,0%,0%,3%,0%,34%,55%,50%,0%,5%,11%,67%,25%,22%
CCn1c(-c2nonc2N)nc2c(C#CC(C)(C)O)nc(OC[C@H](N)c3ccccc3)cc21 [GSK943949],0%,9%,0%,0%,0%,2%,0%,4%,0%,8%,0%,18%,0%,18%,0%,49%,82%,15%,8%,19%
CCS(=O)(=O)c1ccc(OC)c(Nc2nccc(-c3c(-c4cccc(NC(=O)c5c(F)cccc5F)c4)nn4ncccc34)n2)c1 [GSK326180],2%,22%,0%,47%,37%,3%,0%,0%,85%,48%,15%,0%,5%,0%,55%,23%,12%,0%,15%,0%
Cl.Cl.NCC(C(=O)Nc1cc(Br)c(-c2ccnc3[nH]ccc23)s1)c1ccccc1 (centres unmarked) [GSK1269851],0%,0%,0%,51%,6%,0%,0%,11%,6%,12%,12%,19%,28%,31%,7%,21%,4%,0%,0%,22%
Cc1occc1-c1ncc(OC[C@@H](N)Cc2c[nH]c3ccccc23)cc1-c1ccc2[nH]nc(C)c2c1.O=C(O)C(F)(F)F [GSK682037],19%,0%,0%,18%,0%,0%,0%,97.2%,15%,0%,5%,33%,13%,0%,0%,16%,13%,22%,47%,7%
Cc1ccc(C(=O)Nc2ccc(Nc3ccnc4cc(-c5nccs5)ccc34)cc2O)cc1.Cl [GW494702],15%,40%,0%,16%,5%,0%,0%,36%,46%,96.9%,6%,60%,20%,25%,29%,13%,6%,0%,52%,42%
